We go through 57 compounds from PubChem BioAssay AID652010 (The Scripps Research Institute Molecular Screening Center, 2013).

Hit rate of the full screen: of about 370,000 compounds, about 4,100 (1.1%) were called active. Only a selection was taken, and actives are over-represented in it overall. Values without a mark were called inactive.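 The calls were made as follows: active = inhibition above the mean over all tested compounds plus 3 SD (cut at about 3.6% in these data); inactive = the rest.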

The experiment is described as follows: relief of DAX-1 repression of SF-1 activity – cell-based, luminescence, SF-1 (NR5A1), full-length DAX-1, primary screen (AID 652010).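 Also: 0% = DAX-1 cells with DMSO and 100% = cells lacking DAX-1 with DMSO; higher inhibition means more luminescence from relief of DAX-1 repression.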 The conditions noted are these: HEK293T StAR-luciferase reporter, SF-1/DAX-1 repression relief; at 6.8 µM; active compounds read high. On the technique in general: In a reporter assay the amount or activity of a reporter protein is the signal.
As to `COC(=O)C12C=C3CC(c4ccccc4)=C3C(=O)N1Cc1[nH]c3ccccc3c1C2` (configuration not stated), the inhibition (usually the change of the read-out against control, counted positive when it falls) was 0.17%.
As to `COc1ccc(C(=O)OCC(=O)Nc2cc(C)on2)cc1F`, the inhibition was -1.4%.
Next, `O=C(Nc1ccccc1)c1ccc2c(c1)OCCCO2`: 14.7% (active); `COc1ccc(-n2c(COc3ccccc3)nnc2SCC(=O)Nc2ccc3c(c2)OCO3)cc1`: -0.36%; `C=CCN1C(=O)[C@@H](CC(=O)NCCCCc2ccccc2)[C@]2(C(=O)OCC)CCCCC/C=C/12`: -0.85%.
Turning to `O=c1c(-c2ccccc2)coc2cc(O)ccc12`, the inhibition is 3.75% (active).
Next, `COc1cc(OC)cc(-c2nc(=S)n3ccsc3n2)c1`: -0.3%; `O=S1(=O)c2c(NCc3ccco3)cccc2Oc2ccccc2CN1Cc1cn(Cc2cccc(C(F)(F)F)c2)nn1`: -0.91%.
The figure for `COC(=O)Nc1nc2ccc(Sc3ccccc3)cc2[nH]1` is 0.19%; for `CN(CCO)c1cccc2c1S(=O)(=O)N(Cc1cn(Cc3ccc(C(F)(F)F)cc3)nn1)Cc1ccccc1O2` it is -1.1%; for `C=CC1=CCN(S(=O)(=O)C(C)(C)C)[C@@H]1CCO` it is -0.3%.
`CCOC(=O)[C@]12CCCCC/C=C\1N(Cc1ccc(OC)cc1)C(=O)[C@H]2CC(=O)N1CCOCC1`: the inhibition is -0.42%.
The figure for `Cc1cc(NS(=O)(=O)c2ccc(NC(=O)CSc3nnc(SCc4ccc(F)cc4)s3)cc2)nc(C)n1` is -0.01%; for `C=CCN=C1NC(c2cccc(C(F)(F)F)c2)C(C(=O)OC)=C(C)N1C` (configuration not stated) it is -0.18%; for `CCOC(=O)C(=O)N(Cc1ccccc1)c1ccccc1C(=O)Nc1cc(OC)ccc1OC` it is -0.54%.
Next, `CCN(CC)C(=O)CC[C@H]1CC[C@]2(CCCN(Cc3ccc(Cl)cc3)C2)O1`: -0.32%; `O=C(NCCOc1ccccc1)c1ccccc1F`: 6.99% (active).
On to `Nc1ccc2c(c1)C(O)c1ccc(Cl)cc1-2` (configuration not stated), for which the inhibition was 0.66%.
Next, `CC(=O)Nc1nc2ncccn2c1-c1ccc(C(F)(F)F)cc1`: -0.41%.
Next, `CC1(C)OC(=O)C2=C(CC(CCc3ccccc3)OC2c2ccc(Cl)cc2)O1` (configuration not stated): -1.2%; `O=C(Nc1ccccc1)Nc1nc2ccccc2s1`: 9.89% (active).
The figure for `COc1ccc(Nc2nc(N)nc(CSC(=S)N3CCC(C)CC3)n2)cc1` is 0.59%; for `COC(=O)c1cc2c(c3c4ccccc4n(S(=O)(=O)c4cccc(C)c4)c13)C(=O)N(Cc1ccccc1)C2` it is -1.85%; for `CCCC[C@H](C(=O)N(CC)c1ccccc1)[C@@H](O)c1ccc2ccccc2c1` it is -1.35%.
As for `CCn1c(SCC(C)=O)nc2sc3c(c2c1=O)CCCC3`, the inhibition is -0.04%.
Next, `COC(=O)[C@]12C[C@H](CC(=O)NCCc3ccccc3OC)C(=O)N(Cc3ccco3)C1=C[C@H](C(C)C)O[C@@H]2C1CC1`: -0.45%; `CCCOc1ccc(C(=O)NCCc2ccccc2)cc1`: 5.47% (active).
Next, `O=C(COC(=O)c1ccc2ncsc2c1)Nc1ccc(Cl)cc1`: -0.21%.
For the compound `COc1ccc(C(=NN)c2ccc(OC)cc2)cc1`, the inhibition was 0.31%.
Consider `Cc1ccc(S(=O)(=O)NCC(=O)Nc2ccc3c(c2)OCCO3)cc1`, for which the inhibition is -0.38%.
Next, `N#Cc1c(NC(=O)c2ccc(N3CCOCC3)c([N+](=O)[O-])c2)sc2c1CCCC2`: 0.44%; `Cc1cc(N=Nc2ccc3ccccc3c2)ccc1O`: 4.24% (active).
Take `COc1cccc(/C=C2\CC3(OC(C)=O)CCCN2C3)c1` (configuration not stated): the inhibition was 1.86%.
The figure for `CC(=O)N1C[C@@H](CO)[C@@H](N(C)C(=O)C(C)(C)C)C[C@H]1c1ccccc1Br` is 0.98%; for `CCCNC(=O)Nc1ccc2c(c1)C(=O)N(C)[C@H]1CC[C@H](CC(=O)NCC3CCCCC3)O[C@@H]1CO2` it is -0.63%; for `O=C(NN=Cc1ccccc1)c1ccccc1` it is 3.83% (active).
For `Cc1ccc(C(=O)C2CCN(CC(=O)NCCC(C)C)CC2)cc1`, the inhibition was -0.3%.
The figure for `c1csc(-c2nnc(SCc3nc4ccccc4[nH]3)o2)c1` is -0.62%; for `O=C(c1cc(-c2cccs2)on1)N1CCCCC1` it is 4.8% (active).
In the case of `O=C(NCCc1c[nH]c2ccccc12)OCc1cn(-c2c(F)cccc2F)nn1`, the inhibition was -0.6%.
Next, `CSc1nc2nc3c(c(=O)n2[nH]1)CCC3`: -0.21%; `CCCCCN1CCCCC(NC(=O)C(C)CCC)C1=O` (configuration not stated): 0.06%.
Next, `CCN(c1ccccc1)S(=O)(=O)c1ccc(OCC(=O)N2CCCC2)cc1`: 4.72% (active).
For the compound `CCc1nc2ccc(C(=O)Nc3ccc(OC)c(OC)c3)cn2c1N(C)C(=O)c1cccc(OC)c1`, the inhibition is -1.08%.
As to `Cc1ccc2nc(-c3ccc(NC(=O)CN(C)S(=O)(=O)c4ccccc4)cc3)sc2c1`, the inhibition was 3.65% (active).
The figure for `CCc1cc(C(=O)N(CC)CC(=O)Nc2c(F)cccc2F)sc1C` is -0.69%; for `O=C(CN1C(=O)c2ccccc2S1(=O)=O)N1CCc2ccccc21` it is -2.91%; for `O=C(CSc1nnc(-c2ccccn2)n1-c1ccccc1)Nc1ccc2cn[nH]c2c1` it is -1.05%.
Next, `COc1ccc(C2CC(=O)C=C(NCC3CCCO3)C2)cc1` (configuration not stated): -0.07%.
The figure for `O=C(CN1CCCc2ccccc21)NCc1ccc(F)cc1` is -0.22%.
On to `CCSc1nnc(NC(=O)c2ccc(C)cc2)s1`, for which the inhibition is 5.52% (active).
The figure for `COC(=O)C1=C(C)N(Cc2cccc(C(F)(F)F)c2)C(=NCc2ccccc2)NC1c1ccccc1C(F)(F)F` (configuration not stated) is -0.23%.
The figure for `O=C(CCS(=O)(=O)c1cccc2nsnc12)N1CCN(c2ccccc2F)CC1` is 0.3%; for `CCOC(=O)c1c(NC(=S)SC)sc(C(=O)N2CCc3ccccc3C2)c1C` it is 0.68%; for `NS(=O)(=O)c1cc(C(=O)NCCOc2ccccc2)c(Cl)cc1Cl` it is 0.12%.
Next, `COC(=O)C1=C(C)N(Cc2ccc(C(F)(F)F)cc2)C(=NCc2ccc(C(F)(F)F)cc2)NC1c1cccc(Cl)c1` (configuration not stated): 0.24%.
For the compound `O=C(Cn1[nH]c(=O)c2ccccc2c1=O)Nc1cccc(-c2nnc3n2CCCCC3)c1`, the inhibition is -0.2%.
